Inconclusive results are not listed. Calls of active or inactive are those of the source. Unless noted, calls come from the whole dose curve.
Tests used:
[1] = qHTS assay to identify small molecule agonists of the sonic hedgehog signaling (Shh) pathway (AID 1259368);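 note: NIH/3T3-derived 3T3Gli1-Luc cells carrying a stable Gli1-driven firefly luciferase reporter; series mostly up to about 92 µM; % is set by controls: 0 for no effect and ±100 for the full control effect; nearly all actives have a fitted effect of over 15% in size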
How it was run: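 Stable NIH/3T3 Gli1-Luc reporter clone; 24 hr cpd exposure after a 4 hr settling period; luminescence endpoint.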

[2] = molecular target: Estrogen receptor beta (Homo sapiens) (UniProt Q92731); test: qHTS assay to identify small molecule agonists of the estrogen receptor beta (ER-beta) signaling pathway (AID 1259377; active = well fitted activation curve with a large enough effect in the signal ratio in the repeat runs, not every such curve was filed as active; the % refers to the signal ratio; note: % is set by controls: 0 for no effect and ±100 for the full control effect)
Sequence of Estrogen receptor beta (Homo sapiens) (Q92731 whole entry, looked up): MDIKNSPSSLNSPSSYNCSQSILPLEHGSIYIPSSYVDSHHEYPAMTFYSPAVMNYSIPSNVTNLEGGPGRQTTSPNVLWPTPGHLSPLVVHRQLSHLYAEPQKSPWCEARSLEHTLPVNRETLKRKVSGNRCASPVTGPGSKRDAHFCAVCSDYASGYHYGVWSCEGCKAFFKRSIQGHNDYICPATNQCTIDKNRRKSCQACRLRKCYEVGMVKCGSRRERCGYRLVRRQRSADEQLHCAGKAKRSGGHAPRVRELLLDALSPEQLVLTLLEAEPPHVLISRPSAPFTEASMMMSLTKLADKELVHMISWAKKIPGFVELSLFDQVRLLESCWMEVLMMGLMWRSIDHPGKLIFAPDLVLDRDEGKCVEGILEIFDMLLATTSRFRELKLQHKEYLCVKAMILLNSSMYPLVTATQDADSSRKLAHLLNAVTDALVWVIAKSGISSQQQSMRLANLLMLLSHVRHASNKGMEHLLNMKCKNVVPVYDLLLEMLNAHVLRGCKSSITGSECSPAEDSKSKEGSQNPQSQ
How it was run: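 Screening used GripTite ER-beta-UAS-bla cells held in 2% charcoal-stripped FBS medium. After overnight (16 hr) compound incubation at 37C, beta-lactamase activity was detected with a FRET substrate by fluorescence.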

[3] = molecular target: Estrogen receptor beta (Homo sapiens) (UniProt Q92731); test: qHTS assay to identify small molecule antagonists of the estrogen receptor beta (ER-beta) signaling pathway (AID 1259378; active = well fitted inhibition curve with a large enough effect in the signal ratio in the repeat runs, not every such curve was filed as active; the % refers to the signal ratio; note: % is set by controls: 0 for no effect and ±100 for the full control effect)
How it was run: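 ER-beta-UAS-bla HEK293T (GripTite) cells in 2% charcoal-stripped FBS medium were preincubated 6 hr at 37C, dosed with compound, then stimulated with 1 nM E2 (final) for 16 hr; beta-lactamase reporter read by B/G FRET fluorescence after 2 hr substrate loading.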

[4] = qHTS assay to identify small molecule agonists of the androgen receptor (AR) signaling pathway in the presence of an antagonist - cell viability counter screen (AID 1259379; active = well fitted curve in the direction sought with a large enough effect in the repeat runs; an effect the other way counts as inactive or inconclusive;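 note: MDA-kb2 human breast cancer cells carrying an MMTV luciferase reporter; series mostly up to about 92 µM; % is set by controls: 0 for no effect and ±100 for the full control effect; nearly all actives have a fitted effect of over 25% in size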)
How it was run: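 Counter screen for cell viability run in parallel with the AR agonist-mode luciferase assay. MDA-kb2 cells were co-treated with nilutamide (3.0uM final) and compounds, then incubated 16 hr at 37C, and CellTiter-Fluor fluorescence was measured.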

[5] = qHTS assay to identify small molecule agonists of the estrogen receptor beta (ER-beta) signaling pathway - cell viability counter screen (AID 1259380; active = well fitted curve in the direction sought with a large enough effect in the repeat runs; an effect the other way counts as inactive or inconclusive; note: % is set by controls: 0 for no effect and ±100 for the full control effect; nearly all actives have a fitted effect of over 30% in size)
How it was run: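 In this qHTS counter screen, HEK293T cells carrying an ER-beta/UAS beta-lactamase reporter, grown in 2% charcoal-stripped FBS, received compound for 16 hr; ATP-based CellTiter-Glo luminescence was then read after 30 min at room temperature.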

[6] = qHTS assay to identify small molecule antagonists of the estrogen receptor beta (ER-beta) signaling pathway - cell viability counter screen (AID 1259382; active = well fitted curve in the direction sought with a large enough effect in the repeat runs; an effect the other way counts as inactive or inconclusive; note: series mostly up to about 92 µM; % is set by controls: 0 for no effect and ±100 for the full control effect; nearly all actives have a fitted effect of over 55% in size)
How it was run: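 HEK293T ER-beta-UAS-bla, 2% charcoal-stripped FBS; compounds + 1nM E2 16 hr 37C; CellTiter-Glo luminescence, 30 min RT.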

[7] = molecular target: Estrogen receptor (Homo sapiens) (UniProt P03372); test: qHTS assay to identify small molecule agonists of the estrogen receptor alpha (ER-alpha) signaling pathway in the presence of an antagonist (AID 1259383); note: top concentration of the series differs between compounds; % is set by controls: 0 for no effect and ±100 for the full control effect; nearly all actives have a fitted effect of over 15% in size
Sequence of Estrogen receptor (Homo sapiens) (P03372 whole entry, looked up): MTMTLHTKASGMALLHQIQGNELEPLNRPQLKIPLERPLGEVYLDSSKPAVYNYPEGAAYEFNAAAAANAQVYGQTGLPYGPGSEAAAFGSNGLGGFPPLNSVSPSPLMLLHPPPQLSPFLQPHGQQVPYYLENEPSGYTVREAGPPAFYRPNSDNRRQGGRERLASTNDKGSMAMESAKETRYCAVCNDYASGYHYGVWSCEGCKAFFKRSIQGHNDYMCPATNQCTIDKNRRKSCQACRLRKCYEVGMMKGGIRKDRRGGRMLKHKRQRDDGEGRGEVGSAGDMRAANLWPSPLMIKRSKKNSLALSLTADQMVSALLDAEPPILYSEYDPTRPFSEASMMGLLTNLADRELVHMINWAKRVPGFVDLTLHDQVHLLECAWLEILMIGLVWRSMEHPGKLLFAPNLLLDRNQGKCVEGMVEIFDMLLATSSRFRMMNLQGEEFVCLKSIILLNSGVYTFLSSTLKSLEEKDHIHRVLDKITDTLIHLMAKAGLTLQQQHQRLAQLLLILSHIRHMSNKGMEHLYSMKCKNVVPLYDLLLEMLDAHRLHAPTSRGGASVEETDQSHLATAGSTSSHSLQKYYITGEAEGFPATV
How it was run: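 ER-alpha agonism measured under antagonist challenge: 10.0nM ICI-182,780 (final) plus compound, 15 concentrations, 22hr, VM7Luc4E2 ERE-luciferase cells. Read by luminescence.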

[8] = qHTS assay to identify small molecule agonists or antagonists of the thyroid stimulating hormone receptor (TSHR) signaling pathway - wild type cell line counter screen (AID 1259384); note: % is set by controls: 0 for no effect and ±100 for the full control effect
How it was run: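 Wild-type HEK293 cells were plated 18 h at 37 C/5% CO2, pin-dosed with compound plus Ro20-1724 medium, held 30 min at room temperature, then given cAMP-d2 and anti-cAMP-cryptate; fluorescence was read after 1 h. Fifteen concentrations, triplicate.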

[9] = molecular target: Thyrotropin receptor (Homo sapiens) (UniProt P16473); test: qHTS assay to identify small molecule antagonists of the thyroid stimulating hormone receptor (TSHR) signaling pathway (AID 1259385); note: % is set by controls: 0 for no effect and ±100 for the full control effect; nearly all actives have a fitted effect of over 20% in size
Sequence of Thyrotropin receptor (Homo sapiens) (P16473 whole entry, looked up): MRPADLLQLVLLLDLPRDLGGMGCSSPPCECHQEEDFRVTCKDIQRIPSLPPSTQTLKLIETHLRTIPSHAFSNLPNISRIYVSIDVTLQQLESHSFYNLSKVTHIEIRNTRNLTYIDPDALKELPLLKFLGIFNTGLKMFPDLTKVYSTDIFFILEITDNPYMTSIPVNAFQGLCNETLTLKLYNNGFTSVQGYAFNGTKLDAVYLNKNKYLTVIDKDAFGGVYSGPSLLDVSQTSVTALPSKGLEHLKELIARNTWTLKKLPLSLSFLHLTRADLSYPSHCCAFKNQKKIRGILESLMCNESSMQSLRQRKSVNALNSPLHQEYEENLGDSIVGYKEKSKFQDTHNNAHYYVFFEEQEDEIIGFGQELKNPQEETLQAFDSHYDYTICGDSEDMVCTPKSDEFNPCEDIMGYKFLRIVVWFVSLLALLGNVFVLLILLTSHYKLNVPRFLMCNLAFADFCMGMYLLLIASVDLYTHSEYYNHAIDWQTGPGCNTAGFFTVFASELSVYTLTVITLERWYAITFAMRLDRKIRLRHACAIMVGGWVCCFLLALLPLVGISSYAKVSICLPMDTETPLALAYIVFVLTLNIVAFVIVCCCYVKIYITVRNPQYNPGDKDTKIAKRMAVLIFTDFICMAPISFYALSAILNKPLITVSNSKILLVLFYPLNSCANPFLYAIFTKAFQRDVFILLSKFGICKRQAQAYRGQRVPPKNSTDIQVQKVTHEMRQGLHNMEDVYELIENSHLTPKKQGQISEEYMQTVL
How it was run: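 TSHR-HEK293 cells were plated and held 18 h at 37C/5% CO2, then given compound plus Ro20-1724 and stimulated with TSH at 1.5 ng/mL final. After 30 min at room temperature, cAMP was detected with cAMP-d2/anti-cAMP-cryptate (1 h) by fluorescence.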

[10] = qHTS assay to identify small molecule agonists of the estrogen receptor alpha (ER-alpha) signaling pathway in the presence of an antagonist - cell viability counter screen (AID 1259386; active = well fitted curve in the direction sought with a large enough effect in the repeat runs; an effect the other way counts as inactive or inconclusive;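 note: series mostly up to about 92 µM; cells exposed to compounds for 22 h at 37 °C before the viability read; % is set by controls: 0 for no effect and ±100 for the full control effect; nearly all actives have a fitted effect of over 30% in size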)
How it was run: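 Steps: 5-day stripped-FBS culture; seed and incubate 24hr; add ICI-182,780 (10.0nM final); pin 15-point compound titration; incubate 22hr at 37C; add CellTiter-Fluor at 21hr; read fluorescence.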

[11] = molecular target: Progesterone receptor (Homo sapiens) (UniProt P06401); test: qHTS assay to identify small molecule agonists of the progesterone receptor (PR) signaling pathway (AID 1346784); note: % is set by controls: 0 for no effect and ±100 for the full control effect; nearly all actives have a fitted effect of over 30% in size
Sequence of Progesterone receptor (Homo sapiens) (P06401 whole entry, looked up): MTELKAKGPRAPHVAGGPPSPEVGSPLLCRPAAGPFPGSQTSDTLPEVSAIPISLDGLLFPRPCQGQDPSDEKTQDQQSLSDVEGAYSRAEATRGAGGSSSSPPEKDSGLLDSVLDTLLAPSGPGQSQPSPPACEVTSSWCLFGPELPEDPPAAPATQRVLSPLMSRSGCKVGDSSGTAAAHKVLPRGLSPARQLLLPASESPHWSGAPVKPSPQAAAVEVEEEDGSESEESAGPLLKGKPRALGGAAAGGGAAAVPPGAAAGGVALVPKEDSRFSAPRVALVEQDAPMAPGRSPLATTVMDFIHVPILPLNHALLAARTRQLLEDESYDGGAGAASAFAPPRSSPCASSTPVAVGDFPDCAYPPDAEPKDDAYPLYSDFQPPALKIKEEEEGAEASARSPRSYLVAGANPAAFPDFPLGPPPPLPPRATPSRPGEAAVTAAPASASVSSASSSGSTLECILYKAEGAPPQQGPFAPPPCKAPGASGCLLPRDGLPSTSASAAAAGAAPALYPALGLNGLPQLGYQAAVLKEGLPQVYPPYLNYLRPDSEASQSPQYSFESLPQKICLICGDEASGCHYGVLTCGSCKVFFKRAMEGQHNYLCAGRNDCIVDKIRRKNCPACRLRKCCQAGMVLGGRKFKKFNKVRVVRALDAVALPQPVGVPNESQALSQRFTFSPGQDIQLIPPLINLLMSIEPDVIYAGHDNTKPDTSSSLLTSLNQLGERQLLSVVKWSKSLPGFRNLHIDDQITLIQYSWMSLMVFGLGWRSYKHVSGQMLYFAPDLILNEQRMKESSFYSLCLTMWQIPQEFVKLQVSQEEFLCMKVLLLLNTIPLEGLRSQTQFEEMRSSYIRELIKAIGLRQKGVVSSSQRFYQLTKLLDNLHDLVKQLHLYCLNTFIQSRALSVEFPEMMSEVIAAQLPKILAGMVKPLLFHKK
How it was run: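 Seed PR-UAS-bla HEK 293T cells (2% charcoal-stripped FBS), incubate 6 hr at 37C; add compounds in DMSO, 16 hr at 37C; add LiveBLAzer B/G substrate, 2 hr RT; read fluorescence intensity.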

[12] = molecular target: Progesterone receptor (Homo sapiens) (UniProt P06401); test: qHTS assay to identify small molecule antagonists of the progesterone receptor (PR) signaling pathway (AID 1346795; active = well fitted inhibition curve with a large enough effect in the signal ratio in the repeat runs, not every such curve was filed as active; the % refers to the signal ratio; note: % is set by controls: 0 for no effect and ±100 for the full control effect)
How it was run: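 Screening used a GripTite HEK293T line with PR-responsive UAS-beta-lactamase. Cells were challenged with compound in the presence of 1 nM R5020 final for 16 hr at 37C; B/G FRET substrate, 2 hr room temperature, fluorescence.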

[13] = qHTS assay to identify small molecule antagonists of the progesterone receptor (PR) signaling pathway - cell viability counter screen (AID 1346798; active = well fitted curve in the direction sought with a large enough effect in the repeat runs; an effect the other way counts as inactive or inconclusive; note: series mostly up to about 92 µM; % is set by controls: 0 for no effect and ±100 for the full control effect; nearly all actives have a fitted effect of over 50% in size)
How it was run: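 Measures cytotoxicity in parallel with the PR antagonist reporter read: HEK293T PR-UAS-bla cells get compound and R5020 for 16 hr, and remaining viable cells are quantified by CellTiter-Glo luminescence.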

[14] = qHTS assay to identify small molecule agonists of the progesterone receptor (PR) signaling pathway - cell viability counter screen (AID 1346799); note: % is set by controls: 0 for no effect and ±100 for the full control effect; nearly all actives have a fitted effect of over 45% in size
How it was run: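 Using the same plates as the PR reporter screen, HEK293T PR-UAS-bla cells received compounds for 16 hr at 37C and were then lysed with CellTiter-Glo; luminescence was read 30 min later at room temperature.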

[15] = qHTS assay to identify small molecule antagonists of the TGF-beta/Smad signaling pathway - cell viability counter screen (AID 1346824; active = well fitted curve in the direction sought with a large enough effect in the repeat runs; an effect the other way counts as inactive or inconclusive; note: % is set by controls: 0 for no effect and ±100 for the full control effect; nearly all actives have a fitted effect of over 50% in size)
How it was run: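 SBE-bla HEK 293T cells were plated overnight at 37 C, then given compounds in DMSO plus TGF-beta1 (added as 0.25 ng/mL solution) for 5 hr. After the bla read, CellTiter-Glo was added to the same wells and luminescence read after 30 min at room temperature.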

[16] = qHTS assay to identify small molecule agonists of the TGF-beta/Smad signaling pathway (AID 1346859; active = well fitted activation curve with a large enough effect in the signal ratio in the repeat runs, not every such curve was filed as active; the % refers to the signal ratio)
How it was run: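 Beta-lactamase reporter activity downstream of Smad binding elements was measured in stably transfected HEK 293T cells; compounds were incubated for 5 hr, substrate for 2 hr at room temperature.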

[17] = molecular target: Thyrotropin-releasing hormone receptor (Homo sapiens) (UniProt P34981); test: qHTS assay to identify small molecule antagonists of the thyrotropin-releasing hormone receptor (TRHR) signaling pathway (AID 1346877; active = well fitted inhibition curve with a large enough effect in the repeat runs, not every such curve was filed as active)
Sequence of Thyrotropin-releasing hormone receptor (Homo sapiens) (P34981 whole entry, looked up): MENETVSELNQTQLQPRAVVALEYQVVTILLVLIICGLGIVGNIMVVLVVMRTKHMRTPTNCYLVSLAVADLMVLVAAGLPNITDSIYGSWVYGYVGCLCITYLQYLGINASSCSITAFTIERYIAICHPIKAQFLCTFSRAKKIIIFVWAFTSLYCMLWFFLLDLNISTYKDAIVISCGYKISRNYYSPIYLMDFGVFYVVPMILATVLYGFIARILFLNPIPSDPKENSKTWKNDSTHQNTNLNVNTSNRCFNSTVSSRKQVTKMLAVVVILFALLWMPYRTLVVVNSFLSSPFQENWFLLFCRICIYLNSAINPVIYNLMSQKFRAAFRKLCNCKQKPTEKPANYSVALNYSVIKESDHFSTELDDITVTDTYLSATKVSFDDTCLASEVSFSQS
How it was run: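 Human TRHR in HEK293 cells; inhibition of the intracellular calcium rise triggered by 1 nM TRH was followed by fluorescence over 3 min. Compounds were run at 15 concentrations, three replicates each.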

[18] = molecular target: Androgen receptor (Homo sapiens) (UniProt P10275); test: qHTS assay to identify small molecule agonists of the androgen receptor (AR) signaling pathway in the presence of an antagonist (AID 1259381); note: potency is the fitted concentration of half-maximal effect; nearly all actives have a fitted effect of over 15% in size
Sequence of Androgen receptor (Homo sapiens) (P10275 whole entry, looked up): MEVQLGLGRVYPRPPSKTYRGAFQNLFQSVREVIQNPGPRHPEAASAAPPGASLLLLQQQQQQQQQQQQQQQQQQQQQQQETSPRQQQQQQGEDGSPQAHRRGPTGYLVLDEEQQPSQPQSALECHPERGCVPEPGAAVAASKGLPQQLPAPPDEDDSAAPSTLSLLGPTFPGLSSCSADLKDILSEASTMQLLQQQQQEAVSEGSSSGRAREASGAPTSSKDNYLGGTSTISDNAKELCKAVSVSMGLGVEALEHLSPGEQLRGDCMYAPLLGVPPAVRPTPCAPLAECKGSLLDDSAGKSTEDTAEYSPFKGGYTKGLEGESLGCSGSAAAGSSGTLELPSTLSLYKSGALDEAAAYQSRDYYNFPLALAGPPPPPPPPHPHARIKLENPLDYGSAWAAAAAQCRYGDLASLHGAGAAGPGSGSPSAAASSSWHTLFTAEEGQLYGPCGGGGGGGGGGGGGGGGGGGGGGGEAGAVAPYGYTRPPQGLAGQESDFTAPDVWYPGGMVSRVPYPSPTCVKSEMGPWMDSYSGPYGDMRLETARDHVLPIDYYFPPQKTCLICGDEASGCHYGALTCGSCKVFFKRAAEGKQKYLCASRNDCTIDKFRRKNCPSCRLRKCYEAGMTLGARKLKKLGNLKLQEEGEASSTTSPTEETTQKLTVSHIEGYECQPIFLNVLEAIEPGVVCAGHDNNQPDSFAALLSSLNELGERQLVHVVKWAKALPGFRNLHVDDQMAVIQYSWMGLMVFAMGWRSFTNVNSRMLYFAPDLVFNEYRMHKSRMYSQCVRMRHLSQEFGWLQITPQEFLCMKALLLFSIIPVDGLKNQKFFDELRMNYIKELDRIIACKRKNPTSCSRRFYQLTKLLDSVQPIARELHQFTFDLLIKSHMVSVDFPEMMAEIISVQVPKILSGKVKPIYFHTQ
How it was run: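 AR antagonist background: nilutamide 3.0uM final. Cell line: MDA-kb2, MMTV-driven luciferase, responsive to both AR and GR. Exposure 16hr, 37C, no CO2; ONE-Glo luminescence.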

Nc1c[n+](N2CCOCC2)no1
inactive: outcome [1] | outcome [2] | outcome [3] | Potency [4] | Potency [5] | Potency [6] | Potency [7] | outcome [8] | Potency [9] | Potency [10] | Potency [11] | Potency [12] | Potency [13] | Potency [14] | Potency [15] | outcome [16] | outcome [17]

Cc1cccn2c(=O)c(-c3nnn[nH]3)cnc12
inactive: activity change [1] 0.228% [at 18.9 µM] | outcome [2] | activity, negative = inhibition [3] 3.16% [at 19 µM] | activity change, negative = cytotoxicity [4] 1.69% [at 19 µM] | activity change, negative = cytotoxicity [6] -8.96% [at 19 µM] | activation [7] -1.22% [at 19 µM] | cAMP activity change [8] -0.907% [at 18.9 µM] | activity change, negative = inhibition [9] -4.29% [at 19 µM] | activity change, negative = cytotoxicity [10] 5.01% [at 19 µM] | activation [11] 2.07% [at 19 µM] | Potency [12] | Potency [13] | viability change, negative = cytotoxic [15] 3.02% [at 15.8 µM] | activation [16] -4.24% [at 15.8 µM]

CCC(=O)OC(C)c1ccccc1 (stereo not drawn)
inactive: outcome [1] | outcome [2] | outcome [3] | Potency [4] | Potency [5] | Potency [6] | Potency [7] | outcome [8] | Potency [9] | Potency [10] | Potency [11] | Potency [13] | Potency [14] | Potency [15] | outcome [16] | outcome [17]

O=C1CC2CC1C1CCCC21 (stereo not drawn)
active: Potency [18] 27.3 µM
inactive: outcome [1] | outcome [2] | outcome [3] | Potency [5] | Potency [6] | Potency [7] | outcome [8] | Potency [9] | Potency [11] | Potency [12] | Potency [13] | Potency [14] | Potency [15] | outcome [16] | outcome [17]

— PubChem BioAssay (Tox21)
